Among all 1,100 compounds or so, fewer than 10 were called active. Calls come from the whole dose curve; as a rule, active = well fitted curve in the direction sought with a large enough effect; inconclusive = small, poorly fitted or top-dose-only effect, or another doubt; inactive = no such curve, though single readings can be large or run the other way. A selection follows.
Test: qHTS for Inhibitors of PI5P4K: ADP-Glo counter assay
Conditions: ADP-Glo detection counter-screen, luciferase luminescence, no enzyme; series mostly up to 76.9 µM
Description: In addition to finding PI5P, we discovered the type II phosphatidylinositol 5-phosphate 4-kinase (PI5P4K) family (alpha, beta, gamma isoforms) that catalyze the conversion of PI5P to PI(4,5)P2. Alternatively, PI(4,5)P2 can also be synthesized through phosphatidylinositol-4-phosphate (PI4P) by the type I phosphatidylinositol 4-phosphate 5-kinases (PI4P5K). These PI5P4K enzymes therefore represent one way by which cells can regulate endogenous PI5P levels and play important roles in insulin signaling and in stress responses. […] A qHTS PI5P4K-alpha ADP-Glo assay was developed to identify specific modulators of human PI5P4K, phosphatidylinositol-5-phosphate 4-kinase (Type II PIPK). This assay was screened against the MLSMR containing ~400,000 small molecules (PubChem AID 652105). To confirm that the hits were not interacting with the detection enzyme system, a 1536-well counterscreen against the ADP-Glo kit (Promega) was utilized, as described in Davis et al., 2013 [1]. For this assay, an ATP/ADP mix of 80% ATP and 20% ADP was used to mimic the PI5P4K-alpha enzyme reaction. […] Therefore, true inhibitors of PI5P4K-alpha should have no activity in this assay. Davis et al., PLoS One. 2013;8(1):e54127. NIH Chemical Genomics Center [NCGC] NIH Molecular Libraries Probe Centers Network [MLPCN] MLPCN Grant: MH096575 Assay Submitter (PI): Atsuo Sasaki, Beth Israel Deaconess Medical Center
Two micoliter of assay buffer (0.038 M HEPES pH 7.4, 0.28 mM EGTA, 0.1% CHAPS, 7.5% DMSO) was dispensed into Greiner white solid bottom 1536-well assay plates. Compounds were then transferred via Kalypsys pin tool equipped with 1536-pin array (10 nL slotted pins, V&P Scientific, San Diego, CA). Next, 1 uL of ATP / ADP mix (4 uM ATP / 1 uM ADP final concentrations in 20 mM HEPES pH 7.4, 60 mM MgCl2, and 0.1% CHAPS) was added for a total reaction volume of 3 uL. The plates were incubated at room temperature for 60 minutes. To detect the activity, 2 uL of ADP-Glo reagent 1 was added to each well followed by 45 min room temperature incubation. Then, 4 uL of ADP-Glo reagent 2 was added to each well and the plates were incubated further for 30 min at room temperature. Finally, luminescence signal was detected using the PerkinElmer ViewLux plate reader (30 sec exposure). The data was normalized to control wells with 20% ADP / 80% ATP and wells with 100% ATP.

With `Cc1cnc(NC(=O)CSc2c(Cl)cccc2Cl)s1` as the molecule, how does the outcome read?
Its outcome is “inactive”.

For `Cc1cc(=O)n2[nH]c(-c3sccc3-n3c(C)ccc3C)cc2n1`, which outcome is on record?
Its outcome is “inactive”.

Which outcome does the source give for `O=C(Cc1cccs1)N(CC1CCCO1)C1(C(=O)NC2CCCCC2)CCCCC1` (stereo not given) here?
The outcome was “inactive”.

Which outcome does the source give for `CCOC(=O)C1Nc2ccc(C(F)(F)F)cc2C2C=CCC12` (stereo not given) here?
The outcome was “inactive”.

Which outcome does the source give for `O=C1CC(c2ccccc2)=NN1c1ccc([N+](=O)[O-])cc1` here?
Its outcome is “inactive”.

For `CC(=O)N1c2ccc(S(=O)(=O)NCCC(=O)N(C)C3CCCCC3)cc2CC1C` (stereo not given), which outcome is on record?
The outcome was “inactive”.

Which outcome does the source give for `O=C(COc1ccc(-n2cnnn2)cc1)Nc1ccccc1Cl` here?
The outcome was “inactive”.

Which outcome does the source give for `Cc1cccnc1NC(=O)CSc1nnc(COc2ccc(C(C)C)cc2)n1C` here?
Its outcome is “inactive”.

Which outcome does the source give for `O=C(Nc1ccc(S(=O)(=O)Nc2nccs2)cc1)c1cc(-c2ccncc2)nc2ccccc12` here?
Its outcome is “inactive”.

With `Cc1csc(=O)n1CCC(=O)OCC(=O)Nc1ccc(N2CCOCC2)cc1` as the molecule, how does the outcome read?
Its outcome is “inactive”.

For `CCC(c1nnnn1Cc1ccco1)N(CCc1ccccc1)Cc1cc2ccc(OC)cc2[nH]c1=O` (stereo not given), which outcome is on record?
Its outcome is “inactive”.

Which outcome does the source give for `Cc1ccc(C(c2nnnn2CS(=O)(=O)c2ccc(C)cc2)N2CCC(C)CC2)cc1` (stereo not given) here?
Its outcome is “inactive”.

For `COc1cccc2c(C)c(C(=O)O)[nH]c12`, which outcome is on record?
Its outcome is “inactive”.

For `CC(CNC(=O)c1ccc(Br)o1)NC(=O)c1ccc(Br)o1` (stereo not given), which outcome is on record?
The outcome was “inactive”.

Which outcome does the source give for `Cc1ccc(Cc2c(-c3ccco3)nc3ccc(Cl)cn23)cc1` here?
Its outcome is “inactive”.

For `OCCNc1nc(Nc2ccc(Cl)c(Cl)c2)nc2ccccc12`, which outcome is on record?
The outcome was “inactive”.

With `O=C(c1cc(-c2ccco2)nc2ccccc12)N(Cc1nnc(-c2ccc(Cl)cc2)o1)C1CC1` as the molecule, how does the outcome read?
The outcome was “inactive”.

With `O=C(c1cc2c(s1)CCC2)N1CCN(c2ccccc2)CC1` as the molecule, how does the outcome read?
Its outcome is “inactive”.

For `O=C(c1cccnc1)N(c1cc2sc(=O)oc2c2ccccc12)S(=O)(=O)c1ccccc1`, which outcome is on record?
Its outcome is “inactive”.

For `COc1ccc(C(=O)N2CCC(C(=O)Nc3ccc(C)cc3)CC2)cc1`, which outcome is on record?
The outcome was “inactive”.

For `COc1ccc(OCCCC(=O)Nc2nnc(C3CCCO3)s2)cc1` (stereo not given), which outcome is on record?
The outcome was “inactive”.

With `Cc1cc(NC(=O)Nc2ccccc2[N+](=O)[O-])no1` as the molecule, how does the outcome read?
The outcome was “inactive”.

For `O=c1oc2cc(O)ccc2cc1-c1ccc(F)cc1`, which outcome is on record?
Its outcome is “inactive”.

Which outcome does the source give for `COCCNC(=O)Nc1ccc2nc(-c3ccco3)c(-c3ccco3)nc2c1` here?
Its outcome is “inactive”.

Which outcome does the source give for `COc1ccc(S(=O)(=O)/N=C2\C=C(NS(=O)(=O)c3ccccc3)C(=O)c3ccccc32)cc1` here?
The outcome was “inactive”.

For `COc1ccc(CCCc2nnc(SCc3nc4ccccc4c(=O)[nH]3)n2C)cc1`, which outcome is on record?
The outcome was “inactive”.

Which outcome does the source give for `CCOC(=O)c1cc2c(=O)[nH]c(C(Cl)(Cl)Cl)nc2o1` here?
Its outcome is “inactive”.

For `OCCCNc1nccc(-c2cc(Nc3cccc(Cl)c3)ncn2)n1`, which outcome is on record?
The outcome was “inactive”.

For `O=S(=O)(Nc1ccc2cn[nH]c2c1)c1ccccc1`, which outcome is on record?
The outcome was “inactive”.

Which outcome does the source give for `COc1cccc(C(=O)Nc2nc3ccc(S(C)(=O)=O)cc3s2)c1` here?
The outcome was “inactive”.

With `O=c1[nH]c2ccccc2n2c(-c3ccccc3)nnc12` as the molecule, how does the outcome read?
Its outcome is “inactive”.

Which outcome does the source give for `O=C(Cn1cnc2c(OCc3ccccc3)ncnc21)NCc1nc2ccccc2[nH]1` here?
The outcome was “inactive”.

For `O=C(Nc1nc(-c2ccncc2)cs1)C1COc2ccccc2O1` (stereo not given), which outcome is on record?
The outcome was “inactive”.

Which outcome does the source give for `COc1cc(=O)[nH]c(=O)n1C(=O)Cc1ccccc1` here?
The outcome was “inactive”.

For `COc1ccc(-c2cc(C(=O)Nc3ccccc3O)c3ccccc3n2)cc1`, which outcome is on record?
The outcome was “inactive”.

Which outcome does the source give for `Cc1cccc(C)c1NC(=O)C(c1ccc(C(F)(F)F)cc1)n1c(=O)c(-c2ccco2)nc2ccccc21` (stereo not given) here?
The outcome was “inactive”.

Which outcome does the source give for `O=C(NC1CCCCC1)C(c1cc2ccccc2o1)n1c(=O)c(-c2ccco2)nc2ccccc21` (stereo not given) here?
The outcome was “inactive”.

With `COc1ccc(C(CNC(=O)c2ccc(OCc3cscn3)cc2)N2CCCC2)cc1` (stereo not given) as the molecule, how does the outcome read?
Its outcome is “inactive”.

With `Cc1cc2nc(-c3ccco3)c(Cc3cccc(F)c3)n2c(C)c1Br` as the molecule, how does the outcome read?
Its outcome is “inactive”.

Which outcome does the source give for `O=C(CCNS(=O)(=O)c1ccc(Br)s1)NCc1ccccc1Cl` here?
The outcome was “inactive”.

With `C[C@H](NC(=O)c1nc[nH]c1C(=O)N[C@@H](C)C(=O)OC(C)(C)C)C(=O)OC(C)(C)C` as the molecule, how does the outcome read?
Its outcome is “inactive”.

For `CC(Oc1ccc(F)cc1)C(=O)N1CCN(c2ncccn2)CC1` (stereo not given), which outcome is on record?
Its outcome is “inactive”.

Which outcome does the source give for `Cn1c(SCC(=O)Nc2ccc(Cl)cc2)nc(O)cc1=O` here?
Its outcome is “inactive”.

For `Cc1ccc(Cn2c(C)nc3c(c2=O)c2nc4ccccc4nc2n3Cc2ccco2)cc1`, which outcome is on record?
Its outcome is “inactive”.

For `O=C(COC(=O)c1ccccc1O)NCc1ccco1`, which outcome is on record?
Its outcome is “inactive”.
